Test [1] can be described thus: qHTS assay to identify small molecule agonists of H2AX (AID 1224845; active = well fitted activation curve with a large enough effect in the signal ratio in the repeat runs, not every such curve was filed as active; the % refers to the signal ratio; note: potency is the fitted concentration of half-maximal effect). Summed up: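 Phospho-H2AX Ser139 measured by HTRF (ex 320 nm; em 665 and 620 nm) after 24 hr antibody incubation. Compounds, 15 concentrations, 0.76% DMSO, were applied to CHO-K1 cells for 3hr at 37C before lysis.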
(In general: qHTS replaces the single test concentration by a dilution series.)

Test [2] is described as follows: qHTS assay to identify small molecule agonists of the hypoxia (HIF-1) signaling pathway (AID 1224846; active = well fitted activation curve with a large enough effect in the signal ratio in the repeat runs, not every such curve was filed as active; the % refers to the signal ratio). Summed up:
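Steps: seed ME-180 HRE-bla cells (2,000/well, 0.5% dialyzed FBS); incubate 5 hrs at 37C; pin-transfer compounds or DMSO; incubate 17 hrs; add LiveBLAzer B/G substrate CCF4-AM; measure reporter activation by FRET.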

The nature of test [3]: qHTS assay to identify small molecule agonists of H2AX - cell viability counter screen (AID 1224847; calls by dose curve; note: top concentration of the series differs between compounds; nearly all actives have a fitted effect of over 30% in size). Summed up: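 We seed wild-type CHO-K1 cells overnight, treat them for 3 hr at 37C with compounds in 15-concentration series, and quantify remaining viability by CellTiter-Glo luminescence.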
Test [4] in a line: qHTS RealTime-Glo MT Cell Viability Assay in HepG2 cells - 24 hour (AID 1224867). Note: nearly all actives have a fitted effect of over 50% in size. The method in brief:
(§1)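 HepG2 suspension premixed with RealTime-Glo reagents is plated at 600 cells per well and left 5 h at 37 C/5% CO2. Compounds in DMSO then go in, and bioluminescence reflecting viable cell number is recorded over 40 h.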

Test [5] can be described thus: qHTS RealTime-Glo MT Cell Viability Assay in HEK293 cells - 32 hour (AID 1224868). Note: nearly all actives have a fitted effect of over 50% in size. Note: potency is the fitted concentration of half-maximal effect. The method in brief: (§2)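 Reads taken at 0, 8, 16, 24, 32 and 40 h from the same wells. HEK293 cells (600/well) carried RealTime-Glo reagents from seeding, with compound added after a 5 h settle at 37 C.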
Test [6] is described as follows: A CellTox Green Cytotoxicity Assay to monitor cytotoxicity in HEK293 cells - 0 hour (AID 1224869). Note: nearly all actives have a fitted effect of over 50% in size. Summed up:
(§3)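 Cytotoxicity was tracked continuously in HEK293 cells by a DNA-binding dye excluded from viable cells. Compounds were transferred in DMSO 5 h after seeding; fluorescence was recorded at intervals up to 40 h.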

Test [7] in a line: qHTS RealTime-Glo MT Cell Viability Assay in HepG2 cells - 40 hour (AID 1224870). Note: nearly all actives have a fitted effect of over 50% in size. Summed up:
(§4)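 Real-time viability: cells seeded at 600 per well together with NanoLuc and cell-permeant prosubstrate, compounds added after 5 h incubation. Luminescence tracked at 0, 8, 16, 24, 32 and 40 h of exposure.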

Test [8] is described as follows: qHTS RealTime-Glo MT Cell Viability Assay in HepG2 cells - 8 hour (AID 1224873). Note: nearly all actives have a fitted effect of over 55% in size. The method in brief:
as §4

Test [9] can be described thus: qHTS RealTime-Glo MT Cell Viability Assay in HEK293 cells - 40 hour (AID 1224874). Note: nearly all actives have a fitted effect of over 50% in size. Note: potency is the fitted concentration of half-maximal effect. The conditions noted are these: RealTime-Glo luminescence; max response: hits give low values. The method in brief:
(§5)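 Nonlytic bioluminescent viability monitoring. HEK293 at 600 cells/well with reagent; 5 h settle; compound transfer by pintool; plates held at 37 C and read at set time points.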

The nature of test [10]: A CellTox Green Cytotoxicity Assay to monitor cytotoxicity in HEK293 cells - 24 hour (AID 1224875). Note: nearly all actives have a fitted effect of over 45% in size. Note: potency is the fitted concentration of half-maximal effect. Summed up:
as §3

Test [11] in a line: A CellTox Green Cytotoxicity Assay to monitor cytotoxicity in HepG2 cells - 16 hour (AID 1224876). Note: nearly all actives have a fitted effect of over 45% in size. The method in brief:
(§6)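 Real-time, homogeneous cytotoxicity readout: dead-cell DNA staining by CellTox Green in HepG2 monolayers, fluorescence measured at timed intervals up to 40 h of continuous compound exposure.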

Test [12] is described as follows: qHTS RealTime-Glo MT Cell Viability Assay in HepG2 cells - 32 hour (AID 1224877). Note: nearly all actives have a fitted effect of over 55% in size. Summed up: as §1
The nature of test [13]: A CellTox Green Cytotoxicity Assay to monitor cytotoxicity in HepG2 cells - 24 hour (AID 1224878). Note: nearly all actives have a fitted effect of over 45% in size. Summed up: as §6
Test [14] can be described thus: qHTS RealTime-Glo MT Cell Viability Assay in HEK293 cells - 0 hour (AID 1224880). Note: top concentration of the series differs between compounds; nearly all actives have a fitted effect of over 45% in size. Summed up: as §5
A short description of test [15]: A CellTox Green Cytotoxicity Assay to monitor cytotoxicity in HEK293 cells - 32 hour (AID 1224881). Note: nearly all actives have a fitted effect of over 40% in size. The method in brief:
as §3

Test [16] can be described thus: qHTS assay to identify small molecule antagonists of the estrogen related receptor (ERR) signaling pathway from Tox21 library (AID 1224848). Note: nearly all actives have a fitted effect of over 50% in size. Note: potency is the fitted concentration of half-maximal effect. The method in brief:
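Antagonist-mode screen of the Tox21 10K library in an NTP-provided ERR reporter cell line; 18 h compound exposure at 37 C, luminescence measured with ONE-Glo.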

Test [17] is described as follows: qHTS assay to identify small molecule agonists of the estrogen related receptor (ERR) signaling pathway from Tox21 library (AID 1224849; calls by dose curve; note: nearly all actives have a fitted effect of over 15% in size). The settings on record: ERR reporter cell line, ONE-Glo luciferase, 18 h; at 92.4 µM (top of the series) unless noted. The method in brief: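 Agonist signal is luciferase luminescence from an ERR reporter cell line treated 18 h at 37 C with DMSO-dissolved compounds, read 30 min after ONE-Glo addition at room temperature.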

Test [18] in a line: A CellTox Green Cytotoxicity Assay to monitor cytotoxicity in HepG2 cells - 40 hour (AID 1224879). Note: nearly all actives have a fitted effect of over 40% in size. Note: potency is the fitted concentration of half-maximal effect. The method in brief: as §6
The nature of test [19]: qHTS RealTime-Glo MT Cell Viability Assay in HEK293 cells - 16 hour (AID 1224872). Note: nearly all actives have a fitted effect of over 50% in size. Note: potency is the fitted concentration of half-maximal effect. Summed up:
as §2

Test [20] is described as follows: A CellTox Green Cytotoxicity Assay to monitor cytotoxicity in HEK293 cells - 40 hour (AID 1224871). Note: nearly all actives have a fitted effect of over 45% in size. Summed up: as §3

Values without a mark were called inactive. Results filed as inconclusive are left out. Calls of active or inactive are those of the source. Unless noted, calls come from the whole dose curve; as a rule, active = well fitted curve in the direction sought with a large enough effect in the repeat runs; inconclusive = weak or mixed curves; inactive = no such curve, though single readings can be large; an effect the other way counts as inactive or inconclusive.
% is set by controls: 0 for no effect and ±100 for the full control effect.

Regarding `N#CCC#N`, in [1], the Potency is 89.8 µM (active). In addition, the molecule was called inactive in [2]. In addition, the Potency entry in test [3], in test [4], in test [5], in test [6], in test [7] and in test [8] was “inactive” throughout. Further, the Potency result in test [10], in test [11], in test [12], in test [13], in test [14] and in test [15] was “inactive” throughout. Also, in test [9], the max response was -1.97%.

As for `COc1ccc(-c2ccccc2)cc1NNC(=O)OC(C)C`, the Potency result in test [1], in [6], in test [11], in test [12], in test [13] and in test [18] was “inactive” each time. The result in [2] was inactive. Besides, the Potency is 31.9 µM (active) in test [16] and 51 µM (active) in [5]. Besides, in test [17], the activity change, positive = activation is -62.9%.

Regarding `CNP(=O)(OC)Oc1ccc(C(C)(C)C)cc1Cl` (stereo not given), the Potency entry in [1], in test [4], in test [6], in test [7], in test [8] and in [12] was “inactive” throughout. Also, the molecule was classed as inactive in test [2]. For the same molecule, the Potency in [16] was 48.6 µM (active); in test [18], 54.9 µM (active). In addition, the activity change, positive = activation in [17] was -37.4%.

For `CCOP(=S)(Oc1ccc([N+](=O)[O-])cc1)c1ccccc1` (stereo not given), the Potency entry in test [1], in [16], in [4], in test [5], in test [6] and in test [7] was “inactive” throughout. Besides, the Potency entry in test [19], in test [8], in test [10], in [11], in test [12] and in test [13] was “inactive” in each case. The Potency entry in test [18], in test [14] and in test [15] was “inactive” each time. Further, the result in test [2] was inactive. Further, the activity change, positive = activation in test [17] is 24.4% (active). In test [9], the max response is 9.18%.

In the case of `CC1CC(CC2CCC(N)C(C)C2)CCC1N` (stereo not given), the Potency result in test [1], in test [3], in test [4], in test [6], in test [7] and in test [8] was “inactive” in each case. Also, the Potency entry in [11], in [12], in [13], in test [18] and in [14] was “inactive” each time. Further, the result in test [2] was inactive. In addition, the Potency is 55.8 µM (active) in test [5], 55.8 µM (active) in [9] and 62.7 µM (active) in test [10].

For `O=C(C(Cl)(Cl)Cl)C(Cl)(Cl)Cl`, the Potency result in [1], in [3], in test [4], in [5], in test [6] and in [20] was “inactive” throughout. Further, the Potency entry in test [19], in test [8], in [10], in test [11], in [12] and in [13] was “inactive” each time. The Potency result in test [18], in test [14] and in test [15] was “inactive” each time. For the same molecule, the molecule was called inactive in test [2]. Further, in test [9], the max response was -7.45%.

Turning to `Cl/C=C\Cl`, the Potency result in test [1], in [3], in test [4], in [5], in test [6] and in [20] was “inactive” each time. Further, the Potency entry in [19], in [8], in test [10], in [11], in [12] and in test [13] was “inactive” in each case. Further, the Potency result in test [18] and in test [14] was “inactive” in each case. Further, the call in test [2] was inactive.

As to `CCCCCC[N+](=O)[O-]`, the Potency result in [1], in test [3], in [4], in test [5], in [6] and in test [20] was “inactive” throughout. For the same molecule, the Potency entry in test [19], in test [8], in test [10], in [11], in test [12] and in test [13] was “inactive” in each case. Besides, the Potency result in [18], in [14] and in test [15] was “inactive” throughout. The molecule was called inactive in [2]. For the same molecule, in test [9], the max response was 4.3%.

With `CCCCc1c(C)nc(NCC)nc1OS(=O)(=O)N(C)C`, the Potency result in test [1], in test [4], in test [6], in [7], in [20] and in test [8] was “inactive” each time. Besides, the Potency result in test [10], in [11], in test [12], in test [13], in test [18] and in [14] was “inactive” in each case. In test [2], the outcome was inactive. In addition, the Potency in test [16] is 30.6 µM (active); in test [5], 11 µM (active); in test [19], 12.3 µM (active); in test [9] it was 13.8 µM (active). Besides, the activity change, positive = activation in [17] was -48.3%.
